The record followed here is ChEMBL document CHEMBL3988442, “University of Dundee, Small-Polar-MMV Screening Library” (2021).

Assay [1] deals with T1, Aspartate--tRNA(Asp/Asn) ligase (Mycobacterium tuberculosis (strain ATCC 25618 / H37Rv)) (UniProt P9WFW3).
T1 sequence (whole entry): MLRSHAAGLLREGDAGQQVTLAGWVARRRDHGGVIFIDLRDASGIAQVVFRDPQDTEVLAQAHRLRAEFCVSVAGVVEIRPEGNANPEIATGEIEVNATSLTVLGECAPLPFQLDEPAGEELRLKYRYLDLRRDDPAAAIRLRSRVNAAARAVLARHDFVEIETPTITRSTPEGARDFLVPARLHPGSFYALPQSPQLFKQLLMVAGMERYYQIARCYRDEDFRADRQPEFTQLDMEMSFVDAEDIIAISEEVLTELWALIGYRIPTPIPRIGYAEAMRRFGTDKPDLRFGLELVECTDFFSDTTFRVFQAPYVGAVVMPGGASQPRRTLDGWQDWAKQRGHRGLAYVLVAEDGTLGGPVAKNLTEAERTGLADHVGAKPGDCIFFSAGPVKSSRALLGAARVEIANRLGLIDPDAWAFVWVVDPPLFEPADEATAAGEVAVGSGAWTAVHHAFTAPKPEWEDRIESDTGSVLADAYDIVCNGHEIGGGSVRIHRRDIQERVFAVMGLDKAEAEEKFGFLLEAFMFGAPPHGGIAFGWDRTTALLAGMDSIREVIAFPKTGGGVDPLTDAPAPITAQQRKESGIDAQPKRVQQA
Kind of assay: Assay for Asp RNA synthetase-1 from Mycobacterium tuberculosis. It counts as functional. Conditions: 30 µM. Also noted: scale not given: direction of the effect not stated beside the values.

Assay [2] concerns the target Shiga toxin 2 (Escherichia coli O157:H7) (UniProt P09385+P09386). The assay is described as follows: E. coli 0.157:H7 Shiga Toxin SOP - stx2 screening assay. It counts as functional. The arrangement: scale not given: direction of the effect not stated beside the values. The settings on record: 30 µM.

For `CNC(=O)CN(C)c1nc(-c2ccncc2)nc2c1CCN(C(C)=O)C2`, the Percent Effect in assay [1] was -1.03%; in assay [2], -0.42%.

With `O=C(NCc1ccco1)C1CCCN1Cc1nc(-c2ccco2)no1` (centres undefined), the Percent Effect came out at 3.58% in assay [1] and 23.3% in assay [2].

`Cc1ccccc1NS(=O)(=O)c1cc2c(c(C(=O)O)c1)OCCO2`: the results for the Percent Effect in assay [1] and in assay [2] were -0.815% and 29.1%, respectively.

As to `COCC1CN(Cc2ccc(C)o2)Cc2nnn(CC3CC3)c21` (centres undefined), the Percent Effect in assay [1] was -0.416%; in assay [2] it was -35.9%.

Regarding `O=C(C1CCCC1)N1CCC2(CC1)COCCN2CC1CC1`, the Percent Effect in assay [1] is -3.37%; in assay [2] it was 0.147%.

Consider `NC(=O)c1ccc(S(=O)(=O)NC2CCN(Cc3ccccc3)C2=O)cc1` (centres undefined), for which the results for the Percent Effect in assay [1] and in assay [2] were -5.17% and 5.52%, respectively.

`CC(C)CN1CCN(C)C2(CCN(Cc3ccsc3)CC2)C1=O`: the values for the Percent Effect in assay [1] and in assay [2] were 1.25% and -3.28%, respectively.

For `Cc1cnn(CC(C)NCc2csc(-c3ccco3)n2)c1` (centres undefined), the Percent Effect amounted to 2.75% in assay [1] and 1.53% in assay [2].

Regarding `Cc1nc(C)c2c(n1)CCN(C(=O)CC1CC1)CC2`, the values for the Percent Effect in assay [1] and in assay [2] were -2.64% and -5.99%, respectively.

As for `Cc1nc2ccnn2c(C)c1CCC(=O)N1CCC(C(N)=O)CC1`, the Percent Effect worked out at 0% in assay [1] and 13.3% in assay [2].

As to `Cc1cnn(CC2CCCN2C(=O)c2cc(Cl)ccc2F)c1` (centres undefined), the results for the Percent Effect in assay [1] and in assay [2] were 1.32% and -18.5%, respectively.

For the compound `O=C(O)c1cc(NS(=O)(=O)c2cccc(Cl)c2F)ccc1Cl`, the results for the Percent Effect in assay [1] and in assay [2] were 0.425% and 20.1%, respectively.

Consider `COCC(=O)N1CCC(c2nccnc2Oc2cccnc2C)CC1`, for which the Percent Effect in assay [1] turned out to be 3.02%; in assay [2] it was 6.27%.

On to `O=C(c1ccc(F)cc1F)N1CC[C@H](O)[C@@H](N2CCOCC2)CC1`, for which the Percent Effect in assay [1] is 0.28%; in assay [2], -21.2%.

For `O=C1CC2(CCN(CC3CCOC3)CC2)CN1Cc1cc(F)cc(F)c1` (centres undefined), the Percent Effect was -4.88% in assay [1] and 2.13% in assay [2].

For `CS(=O)(=O)N1CCCN(C(=O)c2ccc(Cn3ccccc3=O)o2)CC1`, the values for the Percent Effect in assay [1] and in assay [2] were 1.66% and 25%, respectively.

`O=C(CN1CCCCC1Cn1cncn1)NCCC1=CCCCC1` (centres undefined): the Percent Effect in assay [1] was 2.88%; in assay [2], 11.4%.
